Screens (PubChem BioAssay)
NPSR antag: neuropeptide S receptor (human) antagonism, cAMP. 220,000 compounds, 1% hits. Q6W5P4. CHO-NPSR cells, cAMP TR-FRET, antagonist mode. Potency, µM (series often up to 38.3 µM), actives largely listed as inhibitors. AID 1461; also: nearly all actives have a fitted effect of over 50% in size
PKM2 activator: activators of human pyruvate kinase M2; P14618; purified PKM2, Kinase-Glo ATP luminescence, activation; response scale: 0% is enzyme alone, no compound; Potency, µM (series often up to 57.5 µM), usual class: activators; 260,000 compounds, 0.34% hits; AID 1631; also: nearly all actives have a fitted effect of over 55% in size
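Purified hPK-M2 (>95%) run at intermediate activity with 0.1 mM ADP and 0.5 mM PEP in 50 mM imidazole pH 7.2, KCl, MgCl2; 1 h room temperature. ATP formed read by Kinase-Glo luminescence; normalized to uninhibited and no-enzyme controls.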
IL2 activator: IL-2 activation | IL-2 activation reporter assay, cell-based qHTS; stimulated with anti-CD3/CD4/CD28 beads; in transgenic mouse T cells | activation, % (series mostly up to about 46 µM) | 360,000 compounds, 0.065% hits | AID 652025; in the data active = activation above about 50%; inconclusive = mostly about 30% to 49%
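Quantitative HTS in unstimulated transgenic mouse T cells, with memory T cells as non-tolerant control and PMA/ionomycin as tolerance-bypass control. Compound pretreatment lasted 60 minutes before 18 h bead stimulation; EGFP/DsRed fluorescence read.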
ClpP mod: qHTS Assay for Activators of ClpP | ATP-dependent Clp protease proteolytic subunit (Bacillus subtilis (strain 168)), P80244 | purified B. subtilis ClpP, FRET peptide cleavage, 20 min | Potency, µM (highest dose often 57.5 µM) | 340,000 compounds, 1.9% hits; active = well fitted falling curve with a large enough effect; inconclusive = small, poorly fitted or top-dose-only effect; inactive = no such curve, though single readings can be large or run the other way; also: the source files actives as falling curves though it sought activators and does not explain the sign; nearly all actives have a fitted effect of over 65% in size
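FRET quenching reversal measured ClpP activation: 10 microg/mL B. subtilis ClpP at pH 8 with the FRET-FV decapeptide, read at 430 nm after 320 nm excitation. The 20-min minus 0-min signal was scaled between DMSO/no-enzyme wells and ADEP (5.8 microM final).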
Of the large screens only hits and unclear results are named; the others gave an inactive call. Hits are enriched below; roughly 2% of the tested compounds scored in any of these assays. Unless noted, calls follow the shape of the dose curve; as a rule, active = well fitted curve in the direction sought with a large enough effect; inconclusive = small, poorly fitted or top-dose-only effect, or another doubt; inactive = no such curve, though single readings can be large; an effect the other way counts as inactive or inconclusive.

O=C(CN(c1ccccc1)S(=O)(=O)c1ccccc1)Nc1ccccc1C(=O)NCc1ccco1	ClpP mod inconclusive
OC(c1ccc(OCc2ccccc2)cc1)c1nnc(-c2ccccc2)o1 (stereo not drawn)	ClpP mod 14µM
N#Cc1nc(-c2ccccc2F)oc1NCCN1CCOCC1	none
CCn1c(C)c(C)c2cc(C(=O)NCCc3cc(OC)c(OC)c(OC)c3)ccc21	none (no result: NPSR antag, PKM2 activator, IL2 activator)
CCc1ccc2nc(N(CCN(CC)CC)C(=O)c3ccco3)sc2c1	none (no result: NPSR antag, PKM2 activator, IL2 activator)
CCOC(=O)Cc1cc(=O)n2[nH]c(-c3ccc(C)cc3)cc2n1	ClpP mod inconclusive
C/C(=N\Nc1ncc(Cl)cc1Cl)c1ccccn1	NPSR antag 1.3µM, IL2 activator 71 (no result: ClpP mod)
COc1ccc(C2C(C#N)=C(C)NC3=C2C(=O)CC(C)(C)C3)c(OC)c1 (stereo not drawn)	ClpP mod inconclusive
CCN1CCc2c(C#N)c(N3CCOCC3)nc(NCCO)c2C1	ClpP mod 8.91µM
O=C(CSc1nnc(Cc2ccsc2)o1)c1ccccc1	none (no result: ClpP mod)
Nc1ccc(C(=O)OCC(=O)Nc2ccc([N+](=O)[O-])cc2C(F)(F)F)cc1	ClpP mod 22.4µM
CN(CC(=O)Nc1ccc(Cl)c(C(F)(F)F)c1)C(=O)Cc1c[nH]c2ccccc12	none (no result: NPSR antag, PKM2 activator)
CN(CCc1cn[nH]c1)Cc1nc(Cc2ccccc2F)no1	none
CCCCSc1cnn(-c2ccccc2)c(=O)c1SCCCC	NPSR antag 12.6µM
COC(=O)[C@@H](NC(=O)N(C1CCCCC1)C1CCCCC1)C(C)C	none
Cc1noc(C)c1C(=O)OC(C)C(=O)N1CCc2ccccc21 (stereo not drawn)	none (no result: NPSR antag, PKM2 activator)
COc1ccc(S(=O)(=O)c2c(N)n(Cc3ccco3)c3nc4ccccc4nc23)cc1	PKM2 activator 28µM, ClpP mod 16µM
Cc1nc2c(C(=O)NCCc3ccc(Cl)cc3)cnn2c(C)c1Cc1ccc(F)cc1	ClpP mod 25µM (no result: NPSR antag, PKM2 activator, IL2 activator)
COc1cccc(CN2CCC2(C)C(=O)Nc2cccc3cccnc23)c1F (stereo not drawn)	ClpP mod 28.2µM (no result: NPSR antag, PKM2 activator)
COc1ccc(/C=N/Nc2ncnc3scc(-c4ccccc4)c23)cc1OC	NPSR antag inconclusive
Cn1c(=O)[nH]c(=O)c2c1nc(Br)n2CCC(=O)c1ccccc1	ClpP mod 28µM
COc1cc(NC(=O)Cc2ccccc2)cc(OC)c1	none
CCNc1nc(NC(C)C)nc(N(C#N)Cc2ccccc2)n1	NPSR antag inconclusive
CC(C)c1nc2oc3c(NCc4cccnc4)ncnc3c2c2c1CCC2	ClpP mod 14µM
Cn1cc(-c2cccc(Cl)c2)cc(C#N)c1=O	none (no result: ClpP mod)
Cc1ccc(S(=O)(=O)N(C)CC(=O)N(CC(C)C)C2CCS(=O)(=O)C2)cc1 (stereo not drawn)	none (no result: NPSR antag, PKM2 activator, ClpP mod)
CCN(CC)CCCNC(=O)c1ccc2c(c1)NC(=O)C(CS(=O)(=O)Cc1cccc(Br)c1)N2 (stereo not drawn)	ClpP mod 3.5µM (no result: NPSR antag, PKM2 activator, IL2 activator)
OC(c1cccc(OCc2ccccc2)c1)c1nnc(-c2ccccc2)o1 (stereo not drawn)	none
O=C(O)CCCCn1c(SCc2cc(=O)n3cc(Cl)ccc3n2)nc2ccsc2c1=O	none
O=C(NCCNC(=O)c1ccc(Br)o1)c1cccnc1	ClpP mod 25µM (no result: NPSR antag)
C=CC1=CCN(S(=O)(=O)C(C)(C)C)[C@H]1CCO	none (no result: NPSR antag, PKM2 activator)
N#Cc1nc(-c2cccc(Cl)c2)oc1NCc1cccnc1	ClpP mod 2.2µM
CCOc1ccc(/C=N/OCC(=O)NCc2ccco2)cc1	none (no result: PKM2 activator)
Oc1c(CN2CCN(c3ccccc3)CC2)cc(Br)c2cccnc12	NPSR antag 7.94µM
CN(C)c1ccc(C(=O)N2CC(=O)N(CCc3ccccc3)C(=O)C2)cc1	none
O=C(NCc1cccs1)c1cnc2ccccn2c1=O	ClpP mod 25µM
COCCCNC(=O)c1cnc2sc(N3CCCCC3)nn2c1=O	none (no result: NPSR antag, PKM2 activator, IL2 activator)
CSc1nc2nccc(-c3ccc4c(c3)OCO4)n2n1	none (no result: ClpP mod)
C#C[C@]1(O)CCC2C3CCC4=CC(=O)CC[C@@H]4C3CC[C@@]21C (stereo partly drawn)	none (no result: NPSR antag)
NC(=O)Nc1ccc(C(=O)OCC(=O)Nc2ccc([N+](=O)[O-])cc2C(F)(F)F)cc1	none
Cc1ccccc1CS(=O)(=O)c1nnc([C@H](Cc2ccccc2)NC(=O)OC(C)(C)C)o1	NPSR antag 10µM
C=C(C)C(=O)Nc1cccc(C2=NOC3(C2)C[C@@H](C(N)=O)N(C(=O)/C=C/C=C/C)C3)c1 (stereo partly drawn)	PKM2 activator 12.6µM
COc1ccc2oc(C(=O)OCC(=O)N(C)C3CCS(=O)(=O)C3)c(C)c2c1 (stereo not drawn)	ClpP mod 10µM (no result: NPSR antag, PKM2 activator)
COc1ccc(S(=O)(=O)Nc2ccc(-n3cccc3)cc2)cc1	PKM2 activator 10µM (no result: ClpP mod)
CN(C)c1oc(-c2ccc(OCc3ccc(Cl)cc3)cc2)nc1C#N	ClpP mod 16µM
CC(=O)Nc1ccc(S(=O)(=O)c2ccc(C)cc2)cc1	PKM2 activator 14µM (no result: ClpP mod)
O=C(CCN1CCCCCC1)Nc1ccc2c(c1)OCCO2	ClpP mod 14.1µM
Cc1ccc(S(=O)(=O)NNC(=S)Nc2ccc(Cl)cc2)cc1	ClpP mod 28µM
CCN(C(=O)COc1ccc2ccc(=O)oc2c1)C1CCCCC1	ClpP mod 25µM (no result: NPSR antag, PKM2 activator)
Cc1cc(C)n2c(Nc3c(C)cccc3C)c(-c3ccsc3)nc2n1	none (no result: NPSR antag, PKM2 activator, IL2 activator)
COc1ccc2oc(C(=O)OC(C)C(=O)Nc3ccc(N4CCOCC4)cc3)c(C)c2c1 (stereo not drawn)	none (no result: NPSR antag, PKM2 activator)
COc1ccc(OC)c2sc(N3CCN(C(=O)c4ccc5ncsc5c4)CC3)nc12	none (no result: NPSR antag, PKM2 activator, ClpP mod)
Cc1ccc(S(=O)(=O)NNC(=S)Nc2ccccc2)cc1	none
CC(C)CCSc1nc(N)c(C#N)cc1C#N	ClpP mod 31.6µM
CCSc1nnc(NC(=O)c2ccc3ccccc3n2)s1	NPSR antag 7.9µM
CC(=O)c1cc(C#N)c(SCCC(C)C)nc1C	none
CCCCCNC(=O)C(C#N)c1nc2ccccc2nc1N1CCCC1 (stereo not drawn)	IL2 activator 150
CCOc1ccc(NC(=S)N(CCOC)C(C)c2cccnc2)cc1 (stereo not drawn)	none (no result: ClpP mod)
CCC(=O)Nc1nonc1-c1nc2ccccc2n1CCC(C)C	NPSR antag inconclusive, ClpP mod 28µM
CC(C)CCNc1nc(-c2ccco2)c2c(c1C#N)CCCC2	ClpP mod 14.1µM
Cc1ccc(N2C(=O)c3ccccc3C(C)(C)C2=O)cc1	none (no result: NPSR antag)
COc1cccc(-c2cc(C(F)(F)F)nc(NCCc3ccccc3)n2)c1	ClpP mod 28µM (no result: NPSR antag, PKM2 activator, IL2 activator)
CC(C)(C)c1ccc(OCCC(=O)NCCc2ccc(S(N)(=O)=O)cc2)cc1	none (no result: NPSR antag)
COc1cccc(CNc2ccc(F)c(Cl)c2)c1O	NPSR antag 10µM
CCn1c(=O)cc(OCC(=O)N2CCN(c3ccc(OC)cc3)CC2)c2ccccc21	none (no result: NPSR antag, PKM2 activator, IL2 activator)
CCOc1cc2[nH]c(=O)n(CCCCC(=O)NCc3ccco3)c(=O)c2cc1OCC	ClpP mod 35µM
